G9a block – qHTS Assay for Inhibitors of Histone Lysine Methyltransferase G9a; Histone-lysine N-methyltransferase EHMT2 (Homo sapiens), Q96KQ7; G9a H3K9 monomethylation, AlphaScreen, 2 h; Potency, µM (highest dose often 102 µM), usual class: inhibitors; 350,000 tested, 8.8% active; further: nearly all actives have a fitted effect of over 75% in size
Target sequence (Q96KQ7 913-1193 limits assumed): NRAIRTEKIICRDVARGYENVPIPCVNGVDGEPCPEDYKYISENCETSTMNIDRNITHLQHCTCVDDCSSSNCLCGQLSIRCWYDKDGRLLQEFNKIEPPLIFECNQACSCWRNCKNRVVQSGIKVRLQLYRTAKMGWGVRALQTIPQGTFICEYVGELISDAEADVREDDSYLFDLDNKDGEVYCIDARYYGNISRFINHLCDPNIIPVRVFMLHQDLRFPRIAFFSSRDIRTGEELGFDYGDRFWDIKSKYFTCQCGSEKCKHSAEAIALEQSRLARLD
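Quantitative HTS format: methyltransferase activity on a biotin-tagged H3K9 peptide is measured by AlphaScreen, using a rabbit anti-monomethyl-H3K9 antibody with streptavidin donor and anti-IgG acceptor beads. Final levels are 20 nM enzyme, 500 nM peptide, 20 uM SAM; 2 h RT.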
HP1b binding inh – HTS for Inhibitors of HP1-beta Chromodomain Interactions with Methylated Histone Tails. AlphaScreen HP1-beta / biotin-H3K9me3 peptide binding. 390,000 tested, 0.56% active. Potency, µM (top dose mostly 114 µM), actives largely listed as inhibitors; further: nearly all actives have a fitted effect of over 70% in size
Target sequence (P83916 whole entry, looked up): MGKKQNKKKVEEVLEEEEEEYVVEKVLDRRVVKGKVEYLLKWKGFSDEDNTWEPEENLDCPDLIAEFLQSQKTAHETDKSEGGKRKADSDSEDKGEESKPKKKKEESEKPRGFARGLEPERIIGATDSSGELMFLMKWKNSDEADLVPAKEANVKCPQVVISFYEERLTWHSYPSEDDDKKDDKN
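AlphaScreen: HP1-beta (50 nM) preformed 30 min with biotin-H3(1-18)K9me3 peptide (50 nM) in PBS pH 7.4, 0.01% Tween-20. Compound added for 30 min at RT, then streptavidin donor/nickel chelate acceptor beads (10 ug/mL) for 30 min.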
BAZ2B block – qHTS Assay for Inhibitors of BAZ2B | Bromodomain adjacent to zinc finger domain protein 2B (Homo sapiens), Q9UIF8 | AlphaScreen BAZ2B-H3K14Ac peptide displacement | Potency, µM (top dose mostly 114 µM), actives largely listed as inhibitors | 360,000 tested, 4.4% active; further: nearly all actives have a fitted effect of over 60% in size
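AlphaScreen displacement of biotin-H3(5-23)K14Ac peptide (50 nM final) from BAZ2B (50 nM final) in PBS pH 7.4, 0.01% Tween-20; complex preformed 30 min RT, then compounds (top 110 uM) 30 min RT, beads 20 min dark.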
Sfp inh – qHTS Assay for Inhibitors of Bacillus subtilis Sfp phosphopantetheinyl transferase (PPTase); Biochemical Sfp PPTase activity, qHTS; Potency, µM, hits mostly inhibitors; 310,000 tested, 3.5% active; 4'-phosphopantetheinyl transferase ffp (Bacillus subtilis), Q9F4F7; AID 1490, 2009;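 further: the enzyme is Sfp with the accession as filed and its product quenches rhodamine fluorescence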
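With Hepes-Na pH 7.6 buffer containing 10 mM MgCl2, Sfp (15 nM) modified BHQ-2-YbbR (12.5 uM) using rhodamine-CoA (5 uM). Two reads 30 minutes apart at 525/598 nm yielded each well's rate.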
JMJD2A Tudor – qHTS Assay for Inhibitors of JMJD2A-Tudor Domain | AID 504339, 2011 | AlphaScreen JMJD2A-Tudor / H3K4me3 peptide binding | Lysine-specific demethylase 4A (Homo sapiens), O75164 | 390,000 tested, 4.4% active | Potency, µM (titrated, usually from 114 µM), usual class: inhibitors; further: nearly all actives have a fitted effect of over 50% in size
PLK1 PBD block – qHTS for Inhibitors of PLK1-PDB (polo-like kinase 1 - polo-box domain): Primary Screen; Plk1 PBD binding of FITC phosphopeptide, fluorescence polarization; 360,000 tested, 2.8% active; AID 720504, 2013; Potency, µM, actives largely listed as inhibitors; further: series mostly up to about 57 µM; nearly all actives have a fitted effect of over 65% in size
Numbers stand for hits; 0 = inactive; ? = inconclusive; - = not tested or not shown; [ ] = remark or other dose. Compounds with a hit are over-represented: about 12% of the library has one in this group of screens. The call rests on the fitted dose curve; in most records, active means well fitted curve in the direction sought with a large enough effect; inconclusive means small, poorly fitted or top-dose-only effect, or another doubt; inactive means no such curve, though single readings can be large; an effect the other way counts as inactive or inconclusive.

SMILES	G9a block	HP1b binding inh	BAZ2B block	Sfp inh	JMJD2A Tudor	PLK1 PBD block
O=C(CSc1nnc(SCc2ccccc2)s1)NNC(=S)Nc1ccccc1	2.24µM	0	0	0	0	?
O=C(/C=C/c1ccncc1)c1cc(Cl)ccc1O	22.4µM	?	44.7µM	0	35.5µM	0
COc1ccc(OCC(O)CN(CCO)CC(O)Cn2ccc3ccccc32)cc1 (stereo unspecified)	0	0	0	0	0	0
Cc1ccc(NNC(=O)c2cc(C)on2)c(C)c1	11.2µM	0	0	0	0	0
NC(CCCCCP(=O)(c1ccccc1)c1ccccc1)C(=O)O (stereo unspecified)	?	0	0	0	10µM	0
COCc1cc(=O)[nH]c(SCCS(=O)(=O)c2ccc(Cl)cc2Cl)n1	?	0	0	79µM	0	0
COc1ccccc1/C=C/CN1CCCCC1	28µM	?	79µM	0	1.4µM	0
Cn1cccc1CC(=O)NNC(=S)Nc1ccc(Cl)cc1Cl	45µM	0	?	0	0	0
C[Si](C)(C)O[Si](C)(C)C	0	-	-	0	-	-
CC1(C)CC2CC(C)(CN2S(=O)(=O)c2ccccc2[N+](=O)[O-])C1 (stereo unspecified)	-	0	-	-	0	0
COc1ccc(-n2ncc(C(=O)NCc3cccs3)c2C2CCN(C(=O)OC(C)(C)C)CC2)cc1	0	0	0	-	?	-
COc1ccc(-c2cc(C(F)(F)F)nc(SCC(=O)Nc3sc4c(c3C#N)CCC4)n2)cc1	11µM	0	0	0	0	?
CCOc1ccc(-c2nc(CSCC(=O)N3CCN(C(=O)c4ccco4)CC3)c(C)o2)cc1	50µM	0	0	0	0	0
O=C(O)CCN1C(=O)/C(=C/c2cn(-c3ccccc3)nc2-c2cccs2)SC1=S	0	?	0	0	22µM	30µM
COc1cc(C2NCC(c3ccc(Cl)cc3Cl)c3c2[nH]c2ccccc32)cc(OC)c1OC (stereo unspecified)	0	?	35.5µM	?	44.7µM	?
CC(NC(=O)c1cccc(N(C)C)c1)c1ccc(-n2ccnc2)cc1 (stereo unspecified)	0[12.7 µM]	0	?	0	0	0
CCCC(=O)Nc1ccc(C(=O)NCc2ccccc2Cl)cc1	0	0	0	0	0	0
Cc1cc2c(ncn2C)c(NS(=O)(=O)c2ccccc2Cl)c1C	?	0	0	0	0	0
O=C(CC1(O)C(=O)N(CCc2ccccc2)c2ccc(Br)cc21)c1ccccc1 (stereo unspecified)	0	0	0	-	0	-
CN(C)c1ccc(CNC(=O)C2CCN(Cc3cc4ccccc4n3Cc3ccccc3)CC2)cc1	11µM	0	3.5µM	-	11µM	-
Cc1ccc(S(=O)(=O)N(C)C)cc1NC(=S)NNC(=O)C1CC1	0	0	0	0	0	0
Cc1ccc(-n2nc3cc(C)c(NC(=O)c4ccc(-c5ccccc5)o4)cc3n2)cc1	0	0	0	-	0	-
O=C(CN1C(=O)S/C(=C\c2ccccc2)C1=O)NCCCn1ccnc1	35µM	0	?	0	?	?
CCOC(=O)C(=O)NNc1ccccc1C	0	0	0	0	0	0
CCCOc1ccc(NC(=O)CC2C(=O)N(c3ccc(C)cc3)C(=O)N2C2CCCC2)cc1 (stereo unspecified)	0	0	0	-	0	-
SMILES	G9a block	HP1b binding inh	BAZ2B block	Sfp inh	JMJD2A Tudor	PLK1 PBD block
Cc1[nH]c2ccccc2c1CCCO	0	0	0	0	0	0
Cc1ccc(/C=N/N2CCN(c3ccccn3)CC2)o1	0	0	0	0	0	0
Cc1ccc(C2(c3ccccc3)NC(=O)N(CC(=O)NC3CCCCC3)C2=O)cc1C (stereo unspecified)	14µM	0	0	-	0	0
N#Cc1ccccc1Cn1c(=O)n(-c2ccccc2)c(=O)c2c3c(sc21)CCC3	0	0	0	-	0	-
Cc1ccc(NC(=O)CSc2nnc3ccc(-c4cccnc4)nn23)cc1	0	0	0	-	0	0
Cc1nc(N(C)C)c2sc(=S)n(-c3ccccc3)c2n1	0	0	0	0	?	26.7µM
O=C1CC(c2ccco2)Sc2nc3ccccc3n21 (stereo unspecified)	45µM	0	0	?	79µM	0
CCN1C(=O)[C@@H]2[C@H](C1=O)[C@@H]1C[C@H]3C(=O)N(CC)C(=O)[C@H]3[C@@H]3C1=C(C(=O)N1C(=O)O/C(=N\CC4CC4)[C@]31C)[C@@H]2C	-	-	-	0	-	-
CCOc1ccc(NC(=O)C(=O)NCCc2ccccc2)cc1	0	0	0	-	0	-
Cn1nccc1C(=O)Nc1ccc(OC(=O)c2ccnn2C)cc1	1.6µM	0	0	0	0	0
COc1ccc(CCN2C(=O)NC(NC(=O)CC(C)C)(C(F)(F)F)C2=O)cc1OC (stereo unspecified)	0	0	0	0	0	0
COc1cccc(NC(=O)CN(C)C(=O)c2ccc(-c3cccc(C(F)(F)F)c3)o2)c1	0	0	0	-	0	0
COC(=O)c1ccc(C(=O)OC)c(NC(=O)C2CC2)c1	0	0	0	0	0	0
NC(=O)NN=C1CCN2CCCc3cccc1c32	-	-	-	-	-	0
CCc1ccc(/C=C2\Oc3c(ccc(O)c3CN3CCN(CCO)CC3)C2=O)cc1	0	0	0	0	0[11.4 µM]	0
COc1ccccc1-c1nnc(SC(C)C(=O)Nc2ccc(C(N)=O)cc2)o1 (stereo unspecified)	0[0.501 µM]	0	0	-	0	0
CN(C)c1ccc(C(C(=O)NC2CCCCC2)N(Cc2ccco2)C(=O)c2snc(C(N)=O)c2N)cc1 (stereo unspecified)	?	?	40µM	0	?	0
C=CCN1C(=O)/C(=C/c2ccc(OC(C)=O)c(OCC)c2[N+](=O)[O-])SC1=S	6.3µM	16µM	11µM	16µM	25µM	0
Cc1cccc(N(Cc2ccccc2)C(=O)c2ccc(S(C)(=O)=O)cc2)c1	?	0	0	0	0	0
Cc1nnnn1/C(=C\c1ccccc1)C(=O)OCC(=O)NC1CCCCC1	50.1µM	0	0	-	0	0
O=C(O)c1ccc(N2CC3CC(C2)c2cccc(=O)n2C3)c(NC(=S)Nc2ccc(Br)cc2)c1 (stereo unspecified)	31.6µM	0	0	56.2µM	0	18.9µM
CCOC(=S)SCc1cn2ccc(C)cc2n1	0	0	0	0	0	0

Compound activity deposited in PubChem BioAssay by National Center for Advancing Translational Sciences (NCATS).
